# Reference: PubChem BioAssay (Tox21)
# “And” between values parts separate entries of the source, which are not always exact repeats. Equal entries are not always repeated. Records with an inconclusive call do not appear. Entries that show only a call come without a potency. Where a structure was tested more than once in an assay, its records may differ in their call. The source made the active and inactive calls. Unless noted, calls come from the whole dose curve; as a rule, active = well fitted curve in the direction sought with a large enough effect in the repeat runs; inconclusive = weak or mixed curves; inactive = no such curve, though single readings can be large; an effect the other way counts as inactive or inconclusive.
# Key:
# [1] = A CellTox Green Cytotoxicity Assay to monitor cytotoxicity in HepG2 cells - 8 hour (AID 1224890); note: nearly all actives have a fitted effect of over 45% in size; note: potency is the fitted concentration of half-maximal effect
# How it was run: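 Real-time cytotoxicity: fluorescence of a cell-impermeant cyanine dye binding DNA of dead HepG2 cells, measured repeatedly (0–40 h) during compound exposure at 37 C. Cells seeded 600/well with reagent, dosed after 5 h.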
# [2] = qHTS assay to identify small molecule antagonists of the estrogen receptor alpha (ER-alpha) signaling pathway using the BG1 cell line in the presence of 0.1 nM 17-beta-estradiol - cell viability counter screen (AID 1259241); note: nearly all actives have a fitted effect of over 40% in size; note: potency is the fitted concentration of half-maximal effect
# How it was run: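 Following 5 days in phenol red-free medium with charcoal-stripped serum, VM7Luc4E2 cells received test compounds alongside 0.1 nM 17beta-estradiol (final) at 37C for 22 hr. Live cells were then quantified via protease-substrate fluorescence.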
# [3] = biological target: Androgen receptor (Homo sapiens) (UniProt P10275); assay: qHTS assay to identify small molecule antagonists of the androgen receptor (AR) signaling pathway using the MDA cell line in the presence of 0.5 nM R1881 (AID 1259243); note: nearly all actives have a fitted effect of over 50% in size; note: potency is the fitted concentration of half-maximal effect
# Sequence of Androgen receptor (Homo sapiens) (P10275 whole entry, looked up): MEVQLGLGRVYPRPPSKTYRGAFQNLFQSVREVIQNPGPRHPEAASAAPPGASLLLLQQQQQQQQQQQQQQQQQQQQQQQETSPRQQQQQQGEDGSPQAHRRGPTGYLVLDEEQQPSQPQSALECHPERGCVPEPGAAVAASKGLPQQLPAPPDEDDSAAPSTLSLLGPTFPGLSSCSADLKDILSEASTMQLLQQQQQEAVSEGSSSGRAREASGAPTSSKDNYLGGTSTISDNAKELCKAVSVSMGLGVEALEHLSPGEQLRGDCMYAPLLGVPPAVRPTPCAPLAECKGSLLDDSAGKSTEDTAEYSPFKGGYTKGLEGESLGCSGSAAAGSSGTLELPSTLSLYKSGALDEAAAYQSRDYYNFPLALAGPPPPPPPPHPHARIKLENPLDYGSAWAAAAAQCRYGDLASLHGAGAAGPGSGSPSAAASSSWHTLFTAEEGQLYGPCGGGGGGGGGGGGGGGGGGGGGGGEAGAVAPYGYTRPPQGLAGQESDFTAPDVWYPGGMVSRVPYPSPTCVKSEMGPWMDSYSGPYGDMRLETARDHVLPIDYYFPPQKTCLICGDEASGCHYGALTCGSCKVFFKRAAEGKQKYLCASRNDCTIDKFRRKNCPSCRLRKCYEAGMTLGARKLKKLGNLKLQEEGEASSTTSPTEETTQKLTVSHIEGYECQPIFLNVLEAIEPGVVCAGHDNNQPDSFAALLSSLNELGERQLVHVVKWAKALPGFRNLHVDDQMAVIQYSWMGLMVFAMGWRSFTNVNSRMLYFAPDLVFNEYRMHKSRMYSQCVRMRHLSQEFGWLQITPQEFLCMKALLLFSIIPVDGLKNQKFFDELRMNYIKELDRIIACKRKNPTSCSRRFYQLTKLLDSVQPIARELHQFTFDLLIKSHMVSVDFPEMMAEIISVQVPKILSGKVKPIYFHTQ
# How it was run: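 Luminescent reporter readout (ONE-Glo, 30 min, room temperature) after 16 hr co-treatment of MDA-kb2 cells with test compounds and 0.5 nM R1881 final, at 37C without CO2. The MMTV-driven luciferase responds to both AR and GR.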
# [4] = biological target: Estrogen receptor (Homo sapiens) (UniProt P03372); assay: qHTS assay to identify small molecule antagonists of the estrogen receptor alpha (ER-alpha) signaling pathway using the BG1 cell line in the presence of 0.1 nM 17-beta-estradiol (AID 1259244); note: nearly all actives have a fitted effect of over 50% in size; note: potency is the fitted concentration of half-maximal effect
# Sequence of Estrogen receptor (Homo sapiens) (P03372 whole entry, looked up): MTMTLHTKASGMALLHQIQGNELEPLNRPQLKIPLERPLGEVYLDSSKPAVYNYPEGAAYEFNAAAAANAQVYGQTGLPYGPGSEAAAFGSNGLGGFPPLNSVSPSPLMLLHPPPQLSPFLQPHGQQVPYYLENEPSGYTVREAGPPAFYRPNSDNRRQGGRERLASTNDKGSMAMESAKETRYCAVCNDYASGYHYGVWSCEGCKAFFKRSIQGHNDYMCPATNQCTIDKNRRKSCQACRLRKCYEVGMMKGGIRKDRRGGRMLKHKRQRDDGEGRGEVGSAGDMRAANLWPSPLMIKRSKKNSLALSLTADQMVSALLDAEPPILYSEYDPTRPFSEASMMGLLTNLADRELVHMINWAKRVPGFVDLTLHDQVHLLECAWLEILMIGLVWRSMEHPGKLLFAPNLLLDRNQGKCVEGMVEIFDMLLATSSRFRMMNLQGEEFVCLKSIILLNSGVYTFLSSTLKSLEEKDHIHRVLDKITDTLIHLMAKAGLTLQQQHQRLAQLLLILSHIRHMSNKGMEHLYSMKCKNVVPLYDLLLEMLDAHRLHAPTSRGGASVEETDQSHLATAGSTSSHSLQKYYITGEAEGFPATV
# How it was run: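 Luciferase luminescence (ONE-Glo, 30 min at room temperature) was read after 22 hr at 37C exposure to compounds plus 17beta-estradiol at 0.1 nM final. Cells were VM7Luc4E2 with endogenous ER-alpha and an ERE-driven luciferase, pre-cultured 5 days in hormone-depleted medium.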
# [5] = qHTS assay to identify small molecule phospholipidosis (PLD) inducers (AID 1259344; active = well fitted curve in the direction sought with a large enough effect; an effect the other way counts as inactive or inconclusive; note: potency is the fitted concentration of half-maximal effect)
# How it was run: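 Read-out is LipidTOX Red fluorescence (ex 595/em 615) imaged in HepG2 cells after 24 h compound exposure at 37 C, with Hoechst nuclear counterstain (ex 352/em 461) allowing per-cell normalisation.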
# [6] = qHTS assay to identify small molecule HDAC inhibitors (AID 1259364); note: nearly all actives have a fitted effect of over 45% in size; note: potency is the fitted concentration of half-maximal effect
# How it was run: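 Luminescence read after 30 min room-temperature HDAC-Glo incubation measures cellular class I/II HDAC activity. Compounds were applied for 2 hr at 37 C to HCT-116 wild-type cells seeded the day before.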
# [7] = qHTS assay to identify small molecule HDAC inhibitors - cell viability counter screen (AID 1259365); note: series mostly up to about 92 µM; nearly all actives have a fitted effect of over 50% in size
# How it was run: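 HCT-116 wild-type, overnight attachment; 2hr drug exposure, 37C; CellTiter-Glo luminescent ATP readout after 30min RT.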
# [8] = qHTS assay to identify small molecule agonists of the sonic hedgehog signaling (Shh) pathway - cell viability counter screen (AID 1259366); note: nearly all actives have a fitted effect of over 50% in size; note: potency is the fitted concentration of half-maximal effect
# How it was run: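 Compounds in DMSO were pin-transferred onto 3T3 Gli1-Luc cells that had settled 4hr; plates then stood 24hr at 37C and 5% CO2. One hour before the end, CellTiter-Fluor was added and fluorescence recorded.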
# [9] = qHTS assay to identify small molecule antagonists of the sonic hedgehog signaling (Shh) pathway - cell viability counter screen (AID 1259367); note: nearly all actives have a fitted effect of over 55% in size; note: potency is the fitted concentration of half-maximal effect
# How it was run: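 Fluorescence read-out (CellTiter-Fluor, 1 hr at 37C) taken after 23 hr compound treatment of 3T3 Gli1-Luc cells stimulated with conditioned medium. Cells were seeded at 2,000 per well and pre-incubated 4 hr.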
# [10] = qHTS assay to identify small molecule antagonists of the androgen receptor (AR) signaling pathway using the MDA cell line in the presence of 0.5 nM R1881 - cell viability counter screen (AID 1259242); note: nearly all actives have a fitted effect of over 45% in size; note: potency is the fitted concentration of half-maximal effect
# How it was run: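 Live-cell protease activity was measured by CellTiter-Fluor fluorescence after 30 min. Before that, MDA-kb2 MMTV-luciferase cells had 16 hr at 37C without CO2, exposed to test compounds and 0.5 nM R1881 final.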
SMILES,Potency [1],Potency [2],Potency [3],Potency [4],Potency [5],Potency [6],Potency [7],Potency [8],Potency [9],Potency [10],PLD induction [5]
CCOc1ccc(Cc2nccc3cc(OCC)c(OCC)cc23)cc1OCC,inactive,inactive,10.6 µM (active),8.41 µM (active),inactive,inactive,inactive,inactive,inactive,,
Cc1cccc(N(C)C(=S)Oc2ccc3c(c2)CCC3)c1,inactive,,,inactive,,inactive,inactive,inactive,inactive,inactive,-4.02% [at 7.66 µM] (inactive)
CC(C)=CCC1C(=O)N(c2ccccc2)N(c2ccccc2)C1=O,inactive,,,inactive,inactive,inactive,inactive,inactive,inactive,inactive,
O=[N+]([O-])c1cc(C2CCCCC2)c(O)c([N+](=O)[O-])c1,inactive,,7.67 µM (active),7.67 µM (active),,inactive,inactive,24.3 µM (active),24.3 µM (active),15.3 µM (active),
O=C(O)CCC(=O)C(=O)O,inactive,,,inactive,inactive,inactive,inactive,inactive,inactive,inactive,
CCCCCC[C@@H](O)C/C=C\CCCCCCCC(=O)OCC(O)CO (stereo not given in full),inactive,,inactive,inactive,,inactive,inactive,inactive,inactive,inactive,
CC(C)c1nc(CN(C)C(=O)N[C@H](C(=O)N[C@@H](Cc2ccccc2)C[C@H](O)[C@H](Cc2ccccc2)NC(=O)OCc2cncs2)C(C)C)cs1,inactive,,,inactive,inactive and 10 µM (active),inactive,inactive,6.68 µM (active),7.5 µM (active),inactive,
CCOC(C)=O,inactive,,,inactive,inactive,inactive,inactive,inactive,inactive,inactive,
C[C@H]1C[C@H](O)c2ccsc2S1(=O)=O,inactive,,inactive,inactive,,inactive,inactive,inactive,inactive,inactive,
Nc1ccc(N=Nc2ccccc2)c(N)c1,inactive,26.7 µM (active),,inactive,,1.5 µM (active),inactive,,,,
Cc1cc2c(OCC(CNC(C)(C)C)OC(=O)c3ccccc3)cccc2[nH]1 (stereo not given),inactive,inactive,,inactive,inactive,inactive,inactive,,inactive,,
COc1ccccc1Oc1c(NS(=O)(=O)c2ccc(C(C)(C)C)cc2)nc(-c2ncccn2)nc1OCCO,inactive,,,inactive,inactive,inactive,inactive,inactive,26.6 µM (active),inactive,
c1cc(N(CC2CO2)CC2CO2)ccc1Cc1ccc(N(CC2CO2)CC2CO2)cc1 (stereo not given),inactive,,27.3 µM (active),,,,inactive,54.5 µM (active),54.5 µM (active),inactive,
Oc1ccc(Cl)c2cccnc12,inactive,inactive,10.6 µM (active),21.1 µM (active),inactive,inactive,inactive,,3.35 µM (active),,
C[C@]12CC[C@@H]3c4ccc(O)cc4CC[C@H]3[C@@H]1CC[C@@H]2OC(=O)CCC1CCCC1,49 µM (active),,,inactive,inactive,inactive,inactive,54.5 µM (active),inactive,inactive,
Nc1nnc(-c2ccc([N+](=O)[O-])o2)o1,inactive,61.1 µM (active),,54.5 µM (active),,inactive,inactive,,27.3 µM (active),,
CC(C)=CCC/C(C)=C/CC/C(C)=C/CCC(=O)OC/C=C(\C)CCC=C(C)C,inactive,,,inactive,,inactive,inactive,inactive,inactive,inactive,-0.0635% [at 1.53 µM] (inactive)
CC(C)COCC(CN(Cc1ccccc1)c1ccccc1)N1CCCC1 (stereo not given),23.9 µM (active),,,29.8 µM (active),inactive,inactive,inactive,,,29.8 µM (active),
Cc1c(C)c2c(c(C)c1OC(=O)CCC(=O)OCCO)CC[C@@](C)(CCC[C@H](C)CCC[C@H](C)CCCC(C)C)O2,inactive,,,inactive,,inactive,inactive,inactive,inactive,inactive,
O=C1NC(=O)c2cc([N+](=O)[O-])ccc21,inactive,,inactive,inactive,,inactive,inactive,inactive,inactive,inactive,
COc1ccccc1NC(=O)c1cc2ccccc2cc1O,inactive,,30.6 µM (active),43.3 µM (active),,24.3 µM (active),inactive,,inactive,inactive,
CCCCN(CCN(CCCC)C(=O)N1CCOCC1)C(=O)N1CCOCC1,inactive,,inactive,inactive,,inactive,inactive,inactive,26.6 µM (active),inactive,
